VACV mCherry inh = qHTS for Stage-Specific Inhibitors of Vaccinia Orthopoxvirus: mCherry Reporter Primary qHTS; Potency, µM (top dose mostly 36.5 µM), for inactives: at the top dose activity change, negative = inhibition, actives largely listed as inhibitors; 310,000 compounds, 0.63% hits; Vaccinia virus mCherry reporter infection, fluorescence; calls by dose curve; tested in A549 cells; further: nearly all actives have a fitted effect of over 35% in size
Marburg entry inh = qHTS for inhibitors of binding or entry into cells for Marburg Virus | 300,000 compounds, 1.8% hits | Potency, µM (series often up to 37.8 µM), without a hit: top-dose activity change, negative = inhibition, usual class: inhibitors | Marburg virus pseudotyped entry inhibition, cell reporter | AID 540276, 2011; calls by dose curve; tested in HEK293 cells
Vaccinia Venus = qHTS for Stage-Specific Inhibitors of Vaccinia Orthopoxvirus: Venus Reporter Primary qHTS; 330,000 compounds, 0.46% hits; Potency, µM (titrated, usually from 36.5 µM), without a hit: at the top dose activity change, negative = inhibition, most hits filed as inhibitors; Vaccinia virus Venus reporter expression, fluorescence; AID 720580, 2013; calls by dose curve; tested in A549 cells; further: nearly all actives have a fitted effect of over 30% in size
FMDV antiviral = High Throughput Screening for Foot and Mouth Disease Virus Antivirals; FMDV antiviral cell-based qHTS; AID 1159524, 2015; Potency, µM (highest dose often 57.9 µM), inactives show at the top dose activity change, negative = inhibition, actives largely listed as inhibitors; 410,000 compounds, 1.2% hits; calls by dose curve; tested in HEK293T cells; further: read-out not given here; nearly all actives have a fitted effect of over 45% in size
LASV entry inh = qHTS for Inhibitors of binding or entry into cells for Lassa Virus; Lassa virus pseudotype entry inhibition, cell reporter; Potency, µM (top dose mostly 37.9 µM), without a hit: top-dose activity change, negative = inhibition, most hits filed as inhibitors; 300,000 compounds, 1.2% hits; AID 540256, 2011; calls by dose curve; tested in HEK293 cells; further: nearly all actives have a fitted effect of over 50% in size
The depositor's hits bear a star; i = inactive; ? = inconclusive; . = no result shown; ! = not active in a repeat; [ ] = dose if it differs, or a comment. Shown are actives, neighbours in structure and some others; about 3.2% of the full set was active somewhere. On the % scale 0 is the no-effect control and ±100 the full control effect; potency means the concentration at half of the fitted maximal effect.

SMILES | VACV mCherry inh | Marburg entry inh | Vaccinia Venus | FMDV antiviral | LASV entry inh
CC(=O)Nc1ccc(Oc2cc(C#N)c(C#N)cc2N2CCCCCC2)cc1 | ? | ? | ? | 17.8µM* | ?
COc1ccccc1-c1cc(C(F)(F)F)nc(S(=O)(=O)CCCC(=O)N2CCCCC2C)n1 (configuration not stated) | -27.1% | ? | -20.9% | 7.94µM* | ?
Cc1cc(N/C=C/C(=O)c2cccs2)ccc1F | . | . | . | 21.9% | .
Cc1ccc(C(C(=O)NCC2CCCO2)N(C(=O)c2snc(C(N)=O)c2N)c2ccc3c(c2)OCCO3)cc1 (configuration not stated) | -4.0% | ? | -10.1% | -2.3% | 6.31µM*
CC(C)c1ccc(/C=N/Nc2ccc(C(=O)O)cc2)cc1 | . | 1.46µM* | . | 44.7µM* | 0.651µM*
COc1ccc(/C=N/Nc2nccnc2Cl)c(OC)c1 | -5.4% | 21.2%[46.1 µM] | -1.3% | 19.4% | ?
CCOc1cc(Br)cc(/C=N/NC(=O)c2cccnc2)c1O | 7.08µM* | ? | ? | ? | ?
COC(=O)CC=C1c2ccccc2[C@@H](OC)[C@@H]1C | . | 16.2%[14.2 µM] | . | . | ?
CN1N=C(C(C)(C)C)CC1=O | -1.6% | 22.4µM* | 2.2% | -8.6% | -6.3%
CCOC(=O)c1c(-c2ccccc2)oc2ccc(O)c(CN3CCCC3)c12 | . | 23.1µM* | . | -21.6% | ?
COc1ccc(/C=N/Nc2ccc(C(=O)O)cc2)cc1Br | -13.8% | 3.16µM* | -6.8% | 22.4µM* | ?
COc1ccc(-n2nc(C(=O)NCC(=O)NC3CCCCCC3)c3ccccc3c2=O)c(OC)c1 | ? | 14.0%[46.1 µM] | -14.8% | 12.8% | -18.7%[46.1 µM]
O=C1c2cccc(OCC(=O)N3CCCc4ccccc43)c2CCN1Cc1cccnc1 | ? | ? | -29.0% | 28.2µM* | ?
Cc1cc2c(nc1C)CCCN2C[C@@H](O)CN1CCN(C)CC1 | . | 17.7%[14.2 µM] | . | . | .
Cc1ccc(NN2C(=O)C=C(c3ccc(Cl)cc3)C2=O)cc1 | ? | ? | ? | 39.8µM* | ?
c1csc(CCNc2ncnc3sc4c(c23)CCC4)c1 | -25.3% | . | ? | 12.6µM* | .
Nc1cccc2cccc([N+](=O)[O-])c12 | -16.1% | 19.6% | 28.0% | -11.1% | -12.7%
CCCc1c(-c2ccc(Cl)cc2)ncn1CCc1ccccc1OC | -21.8% | . | -21.6% | 28.2µM* | .
O=C(NCCCN1CCCC1)Nc1ccc(F)cc1 | -9.8% | 4.1%[46.1 µM] | -8.6% | 5.7% | -0.1%[46.1 µM]
Fc1ccc(-c2nc(-c3c[nH]c4ccccc34)cs2)cc1 | i | . | -13.4% | . | .
COc1ccc(-c2noc(-c3ccc(NCC4CCCO4)c([N+](=O)[O-])c3)n2)cc1OC (configuration not stated) | -4.5% | -21.9%[46.1 µM] | -4.0% | -14.4% | 5.4%[46.1 µM]
N/C(=N\OC(=O)c1ccc(Cl)cc1Cl)c1ccccc1 | . | ? | . | -70.6% | 8.2µM*
Ic1ccc(N2CCN(Cc3c[nH]c4ncccc34)CC2)cc1 | -14.5% | 11.2µM* | ? | -27.1% | ?
C/C(CCN1CCCc2nc(C)c(C)cc21)=N\OC[C@@H](O)[C@H]1O[C@@H]2OC(C)(C)O[C@@H]2[C@H]1O | . | -8.5%[14.2 µM] | . | . | .
CC(C)(C)CC(=O)Nc1nnc2n1CCS2 | 7.2% | . | 8.9% | -11.6% | -7.1%[46.1 µM]
SMILES | VACV mCherry inh | Marburg entry inh | Vaccinia Venus | FMDV antiviral | LASV entry inh
CCN(CC)C(=O)CSc1nc(N)c(C#N)c(-c2cccs2)c1C#N | . | ? | . | -18.8% | -24.0%
Cc1ccc(S(=O)(=O)c2ccc([N+](=O)[O-])cn2)cc1 | ? | 3.98µM* | -26.1% | 25.1µM* | ?
CCCCCCNC(=O)CCCCCNS(=O)(=O)c1ccc(OC)cc1 | i | -17.6% | -8.6% | 12.2% | ?
Cc1cccnc1NC(=O)c1ccc2c(c1)NC(=O)C(C)S2 (configuration not stated) | i | 9.0% | -6.4% | 0.0% | ?
CN(c1ccccc1)S(=O)(=O)c1cccc(C(=O)NNC(=O)c2ccccc2)c1 | -7.8% | ? | -17.6% | ? | -9.6%
Cc1ccc(NC(=O)c2c(C)oc3ccc(O)c(CN4CCOCC4)c23)c(C)c1 | -3.7% | 8.1%[46.1 µM] | 1.3% | -20.0% | -13.5%[46.1 µM]
Cc1cc(C(=O)COC(=O)c2ccc(O)cc2)c(C)n1CC1CCCO1 (configuration not stated) | -12.2% | ? | 0.1% | -17.2% | .
CC(C)(C)c1ccc(C(=O)N2CCC(=O)N([C@H](COCc3ccccc3)Cc3ccccc3)CC2)cc1 | 1.8% | . | -25.7% | -20.0% | .
Cc1cc(C)cc(NC(=O)c2cccc(N3C(=O)C4C5C=CC(C5)C4C3=O)c2)c1 (configuration not stated) | -18.0% | ? | -9.4% | 9.8% | -6.1%[46.1 µM]
c1ccc(-c2csc(=Nc3cccnc3)n2CC2CCCO2)cc1 (configuration not stated) | -12.3% | ? | -9.0% | -21.5% | 1.1%
CCCC(=O)Nc1cccc(S(=O)(=O)N(C)c2ccccc2)c1 | -14.1% | 4.1% | -8.1% | -17.1% | ?
CCOC(=O)c1c(-c2cccs2)csc1NC(=O)CN1CC(C)OC(C)C1 (configuration not stated) | -20.0% | 11.2µM* | -25.4% | ? | ?
CC1(C)CC(=O)C2=C(C1)NC(Nc1nc3ccccc3o1)=NC2c1cccc(O)c1 (configuration not stated) | -9.0% | . | ? | . | .
CCCc1cc(-c2[nH]ncc2-c2ccc(C(=O)OCC)o2)c(O)cc1O | ? | ? | ? | . | -17.4%
N=c1c2c(n(Cc3ccc(Br)cc3)c3c1CCC3)CCCC2 | . | ? | . | 39.8µM* | ?
Cc1cc(SCC(=O)c2ccc(O)c(O)c2)n2nc(C)c(-c3ccccc3)c2n1 | 11.2µM* | . | -28.8% | -21.5% | .
CCN1CCC(Nc2ccnc3cc(Cl)ccc23)CC1 | -5.0% | 12.6µM* | -6.5% | -2.2% | 16.5%[46.1 µM]
CCOC(=O)C1=C(C)NC(C)=C(C(=O)OCC)C1C(=O)OCC(=O)N1c2ccccc2CC1C (configuration not stated) | -29.6% | 12.6µM*! | -5.8% | 24.5% | ?
Cc1cc(C(=O)CCl)c(C)n1CCc1ccc(F)cc1 | -8.3% | ? | -2.4% | 28.2µM* | ?
Cc1ccc(NC(=O)c2ccc(Cl)c(N3C(=O)C=CC3=O)c2)cc1 | . | -1.4% | ? | 39.8µM* | -9.1%
COc1ccc(-n2nc(C(=O)NCC(=O)Nc3cc(C)ccc3OC)c3ccccc3c2=O)c(OC)c1 | -1.4% | 2.0%[46.1 µM] | 0.0% | -2.6% | 6.31µM*
C=CCC1(CC=C)CCCN1C(=O)c1cc(COc2cccc(C(F)(F)F)c2)on1 | -1.3% | 10µM* | -14.5% | -24.4% | ?
CCN1C(=NCc2ccc3c(c2)OCO3)NC(CCc2ccccc2)C(C(=O)OC)=C1C (configuration not stated) | . | -29.8%[14.2 µM] | . | . | ?
COC(=O)c1nc(NC(=O)c2cc(OC)c(OC)c(OC)c2)n[nH]1 | -5.7% | 4.0%[46.1 µM] | 12.7% | -28.4% | 15.1%[46.1 µM]
COCCCn1c(=N)c(C(=O)NCc2ccco2)cc2c(=O)n3ccccc3nc21 | 6.9% | 2.51µM* | 3.6% | -14.7% | 5.6%[46.1 µM]
